Experimental data as given in PubChem BioAssay AID504727 (Broad Institute, 2011).
Values without a mark were called inactive. Calls of active or inactive are those of the source.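 The calls were made as follows: active = fitted half-maximal concentration AC50 at or below ten times the highest valid tested dose, with signal falling as DNA is displaced (actives reach about 34 µM in these data); inconclusive = flat fit at moderate signal loss, or poor fit quality; inactive = the rest, including signal rising instead of falling.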

experiment: acridine orange-DNA binding displacement – biochemical, fluorescence polarization, cherry-picked samples, set 2, artefact control for KSHV LANA DNA-binding inhibitor project, dose response (AID 504727); settings: series mostly up to 35 µM; activity change, negative = DNA displacement: at the top concentration;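 as to activity change, negative = DNA displacement: 0% = median of neutral control wells and -100% = mitoxantrone positive control wells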

Compound	activity change, negative = DNA displacement	AC50
Cc1cc(=O)oc2cc(OCC(=O)N3CCN(Cc4ccc5c(c4)OCO5)CC3)ccc12	-0.682%	
CCCCc1ccc(C(=O)O)nc1	2.8%	
Cc1cc(OCC(=O)OC(C)(C)C)c2c3c(c(=O)oc2c1)CCC3	2.45%	
O=c1[nH]c(=O)n(C2CCCCC2)c(O)c1C=Nc1ccc(N2CCOCC2)cc1	2.56%	
CCN(CC)C(=O)c1ccc2c(c1)C1C=CCC1C(C(=O)O)N2 (centres undefined)	6.31%	
CC(OC(=O)c1cn(C)c2ccccc12)C(=O)N1CCCC1 (centres undefined)	6.83%	
Cc1cc(/C=C2\C(=O)NC(=O)N(Cc3ccccc3)C2=O)c(C)n1-c1ccc(Cl)c(C(=O)O)c1	4.37%	
COc1ccc(OC)c(N2C(=O)NC(=O)/C(=C\c3ccc([N+](=O)[O-])s3)C2=O)c1	4.68%	
CC1=NCCc2c1[nH]c1cc(O)ccc21		3.74 µM (active)
O=[N+]([O-])c1ccc(N2CCCCCC2)c2nonc12		13.7 µM (active)
N/C(=N\N=C/c1ccc(-c2ccc(O)c(C(=O)O)c2)o1)N[N+](=O)[O-]	2.31%	
CN(C)C1C(=O)C(C(N)=O)=C(O)C2(O)C(=O)C3=C(O)c4c(O)cccc4C(C)(O)C3C(O)C12 (centres undefined)	1.49%	
CCOC(=O)c1c(/N=C/c2c(O)n(-c3cccc(C)c3)c(=O)[nH]c2=O)sc2c1CCCC2	4.56%	
Nc1ccc2ccc3cccc[n+]3c2c1		1.87 µM (active)
COCCNC(=O)Cn1cc(/C=C2\C(=O)NC(=O)N(c3cccc(C)c3C)C2=O)c2ccccc21		20.4 µM (active)
COC(=O)C1=C(c2ccc(OC(F)(F)F)cc2)C[C@@H]2CC[C@H]1N2C(=O)NC1CCCCC1	6.88%	
CCOC(=O)C1CCCN(c2ccc([N+](=O)[O-])c3nonc23)C1 (centres undefined)		3.67 µM (active)
Nc1ccc2nonc2c1[N+](=O)[O-]		8.02 µM (active)
O=C(O)c1cccc2c1NC(C(=O)O)C1CC(Sc3ccccc3[N+](=O)[O-])C(Cl)C21 (centres undefined)	5.91%	
O=c1c2ccccc2nc(/C=C\c2ccccc2[N+](=O)[O-])n1-c1ccccc1O	5.85%	
CN1CCN(c2ccc([N+](=O)[O-])c3no[n+]([O-])c23)CC1		29.2 µM (active)
CC(C)CC(=O)Nc1ccc(S(=O)(=O)N2CC3CC(C2)c2cccc(=O)n2C3)cc1 (centres undefined)	-1.57%	
CC(Cc1ccccc1)NC(=O)NC(C)Cc1ccccc1 (centres undefined)	-2.07%	
CCn1c(O)c(N=Nc2cccc(S(=O)(=O)N3CCOCC3)c2)c(=O)n(CC)c1=S	-0.935%	
